In PubChem BioAssay (NCATS):
Where “and” joins values, the source holds several entries; their conditions need not be identical. Equal entries are not always repeated. Records with an inconclusive call do not appear. Calls of active or inactive are those of the source. Unless noted, calls come from the whole dose curve; as a rule, active = well fitted curve in the direction sought with a large enough effect; inconclusive = small, poorly fitted or top-dose-only effect, or another doubt; inactive = no such curve, though single readings can be large; an effect the other way counts as inactive or inconclusive.

Assays:
[1] = Cell Viability - Renal Proximal Tubule (AID 545);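 note: 0% = DMSO only and -100% = 100 µM tamoxifen; nearly all actives have a fitted effect of over 40% in size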
Procedure, shortened: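 In this qHTS format, normal rat kidney-derived proximal tubule cells in complete culture medium receive compound titrations, then sit 40 hours at 37 °C before luciferase-based ATP quantitation; potency is reported as AC50 from concentration-response curves.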

[2] = target: Cytochrome P450 3A4 (Homo sapiens) (UniProt P08684); assay: qHTS Assay for Inhibitors and Substrates of Cytochrome P450 3A4 (AID 884); note: nearly all actives have a fitted effect of over 50% in size; note: potency is the fitted concentration of half-maximal effect
Sequence of Cytochrome P450 3A4 (Homo sapiens) (P08684 whole entry, looked up): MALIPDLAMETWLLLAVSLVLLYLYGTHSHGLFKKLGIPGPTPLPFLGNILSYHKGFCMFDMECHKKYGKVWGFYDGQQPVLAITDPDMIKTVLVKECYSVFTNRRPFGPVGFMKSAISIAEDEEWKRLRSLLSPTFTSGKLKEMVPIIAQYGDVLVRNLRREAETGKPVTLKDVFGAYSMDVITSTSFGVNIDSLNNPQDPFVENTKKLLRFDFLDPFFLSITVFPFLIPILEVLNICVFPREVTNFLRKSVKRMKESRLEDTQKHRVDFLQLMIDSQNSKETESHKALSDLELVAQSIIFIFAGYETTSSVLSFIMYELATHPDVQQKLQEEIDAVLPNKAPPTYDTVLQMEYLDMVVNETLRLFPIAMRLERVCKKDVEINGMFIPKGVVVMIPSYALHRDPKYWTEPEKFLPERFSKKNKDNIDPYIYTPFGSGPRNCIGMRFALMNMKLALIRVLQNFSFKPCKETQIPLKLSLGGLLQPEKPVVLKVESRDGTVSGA
Procedure, shortened: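 Luminescent readout of luciferin produced by CYP3A4 (20 nM) dealkylation of Luciferin-PPXE, 25 uM (its KM). NADPH-driven reaction ran 60 min at RT after 10 min compound preincubation; data scaled to 57 uM ketoconazole as 100% inhibition.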

[3] = Cell Viability - LYMP2-009 (AID 968);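 note: series mostly up to about 92 µM; 0% = DMSO alone and the full-kill end = tetraoctylammonium bromide at 92 µM; nearly all actives have a fitted effect of over 55% in size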
[4] = Cell Viability - LYMP2-011 (AID 969);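 note: 0% = DMSO only and full inhibition = 92 µM tetraoctylammonium bromide; nearly all actives have a fitted effect of over 60% in size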
Procedure, shortened: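 In this qHTS cytotoxicity format, compounds are tested across concentrations on human lymphoblastoid cells in complete medium for 24 hours at 37 C. Viability is taken as cellular ATP measured by luciferase luminescence.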

[5] = Cell Viability - LYMP2-017 (AID 972); note: series mostly up to about 92 µM; % is set by controls: 0 for no effect and ±100 for the full control effect; nearly all actives have a fitted effect of over 55% in size
Procedure, shortened: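 Cytotoxicity is scored as a concentration-dependent drop in cellular ATP in a human lymphoblastoid line after 24 hr treatment at 37 C. Values are AC50s from Hill-equation modelling.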

[6] = Cell Viability - LYMP2-019 (AID 973);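 note: 0% = DMSO alone and full effect = 92 µM tetraoctylammonium bromide; nearly all actives have a fitted effect of over 55% in size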
Procedure, shortened: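 Cytotoxicity is scored as a concentration-dependent drop in cellular ATP after cells (2500/well) receive compound for 24 hr at 37 C. Tetraoctylammonium bromide serves as positive control.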

[7] = Cell Viability - LYMP2-021 (AID 974);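 note: compound exposure lasts 24 hours at 37 °C; % is set by controls: 0 for no effect and ±100 for the full control effect; nearly all actives have a fitted effect of over 55% in size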
Procedure, shortened: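 Loss of cellular ATP, measured with a luciferase-based CellTiter-Glo readout, serves as the toxicity signal in human lymphoblastoid cells treated for 24 hours at 37 C. Potency is reported as AC50 from a standard Hill model.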

[8] = Cell Viability - LYMP2-002 (AID 977);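 note: series mostly up to about 92 µM; compound exposure lasted 24 h at 37 °C; plate controls were DMSO only for no effect and 92 µM tetraoctylammonium bromide for full effect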
Procedure, shortened: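 Human lymphoblastoid cells, 2500/well, complete medium; 5 h 37 C settle; compound 24 h 37 C; CellTiter-Glo, 30 min RT; luminescence. Decrease in ATP = cytotoxicity; AC50 via Hill equation.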

[9] = Cell Viability - LYMP2-010 (AID 981)
Procedure, shortened: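 Steps: seed 2500 LYMP2-010 cells per well; incubate 5 hr at 37 C; add compound; incubate 24 hr at 37 C; add CellTiter-Glo, wait 30 min at room temperature; read luminescence. Concentration-response fitted to Hill equation for AC50.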

[10] = Cell Viability - LYMP2-020 (AID 986)
Procedure, shortened: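 Seed 2500 cells per well and incubate 5 hr at 37 C. Add compounds at a concentration series and incubate 24 hr at 37 C. Add CellTiter-Glo, wait 30 min at RT, read luminescence, and fit a Hill curve for AC50.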

[11] = Cell Viability - LYMP1-002 - Assay at 40 hr (AID 994);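 note: 0% = DMSO only and full inhibition = 92 µM tetraoctylammonium bromide; nearly all actives have a fitted effect of over 60% in size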
Procedure, shortened: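 Cells are plated at 2500 per well and rested 5 hr at 37 C. Compounds are added and incubated 40 hr at 37 C. CellTiter-Glo reagent is added for 30 min at room temperature before luminescence is read.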

[12] = target: Retinoic acid receptor RXR-alpha (Homo sapiens) (UniProt P19793); assay: qHTS assay for small molecule antagonists of retinoid X receptor alpha signaling (AID 588546; active = well fitted inhibition curve with a large enough effect in the signal ratio, with a control signal flat, not every such curve was filed as active; the % refers to the signal ratio;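 note: cells stimulated with 9-cis-retinoic acid as agonist; % is set by controls: 0 for no effect and ±100 for the full control effect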); settings: HEK293T RXRa-UAS-bla, beta-lactamase ratio, antagonist mode
Sequence of Retinoic acid receptor RXR-alpha (Homo sapiens) (P19793 whole entry, looked up): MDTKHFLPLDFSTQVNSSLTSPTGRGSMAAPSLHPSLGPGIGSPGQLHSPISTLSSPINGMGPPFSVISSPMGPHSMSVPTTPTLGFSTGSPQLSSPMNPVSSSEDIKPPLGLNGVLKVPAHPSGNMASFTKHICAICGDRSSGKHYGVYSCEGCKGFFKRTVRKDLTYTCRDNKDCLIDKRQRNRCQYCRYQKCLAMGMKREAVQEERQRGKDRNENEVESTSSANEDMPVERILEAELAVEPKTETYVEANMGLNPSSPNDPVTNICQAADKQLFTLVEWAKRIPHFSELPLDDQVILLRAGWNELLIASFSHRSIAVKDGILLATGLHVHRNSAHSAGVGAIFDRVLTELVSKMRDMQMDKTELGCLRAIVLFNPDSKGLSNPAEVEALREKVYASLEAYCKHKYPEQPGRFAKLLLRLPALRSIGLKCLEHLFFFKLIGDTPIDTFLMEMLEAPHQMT
Procedure, shortened: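 Beta-lactamase reporter inhibition, read as CCF4 fluorescence ratio (ex 405, em 460/530 nm) after 2 h at RT. HEK293T UAS-bla cells, 2500/well, were stimulated with 9-cis-RA at 500 or 100 nM final alongside test compound for 18 h at 37 C.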

[13] = target: Voltage-gated inwardly rectifying potassium channel KCNH2 (Homo sapiens) (UniProt Q12809); assay: qHTS Assay for Small Molecule Inhibitors of the Human hERG Channel Activity (AID 588834);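 note: lower thallium flux fluorescence means stronger hERG block; nearly all actives have a fitted effect of over 50% in size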; note: potency is the fitted concentration of half-maximal effect
Sequence of Voltage-gated inwardly rectifying potassium channel KCNH2 (Homo sapiens) (Q12809 whole entry, looked up): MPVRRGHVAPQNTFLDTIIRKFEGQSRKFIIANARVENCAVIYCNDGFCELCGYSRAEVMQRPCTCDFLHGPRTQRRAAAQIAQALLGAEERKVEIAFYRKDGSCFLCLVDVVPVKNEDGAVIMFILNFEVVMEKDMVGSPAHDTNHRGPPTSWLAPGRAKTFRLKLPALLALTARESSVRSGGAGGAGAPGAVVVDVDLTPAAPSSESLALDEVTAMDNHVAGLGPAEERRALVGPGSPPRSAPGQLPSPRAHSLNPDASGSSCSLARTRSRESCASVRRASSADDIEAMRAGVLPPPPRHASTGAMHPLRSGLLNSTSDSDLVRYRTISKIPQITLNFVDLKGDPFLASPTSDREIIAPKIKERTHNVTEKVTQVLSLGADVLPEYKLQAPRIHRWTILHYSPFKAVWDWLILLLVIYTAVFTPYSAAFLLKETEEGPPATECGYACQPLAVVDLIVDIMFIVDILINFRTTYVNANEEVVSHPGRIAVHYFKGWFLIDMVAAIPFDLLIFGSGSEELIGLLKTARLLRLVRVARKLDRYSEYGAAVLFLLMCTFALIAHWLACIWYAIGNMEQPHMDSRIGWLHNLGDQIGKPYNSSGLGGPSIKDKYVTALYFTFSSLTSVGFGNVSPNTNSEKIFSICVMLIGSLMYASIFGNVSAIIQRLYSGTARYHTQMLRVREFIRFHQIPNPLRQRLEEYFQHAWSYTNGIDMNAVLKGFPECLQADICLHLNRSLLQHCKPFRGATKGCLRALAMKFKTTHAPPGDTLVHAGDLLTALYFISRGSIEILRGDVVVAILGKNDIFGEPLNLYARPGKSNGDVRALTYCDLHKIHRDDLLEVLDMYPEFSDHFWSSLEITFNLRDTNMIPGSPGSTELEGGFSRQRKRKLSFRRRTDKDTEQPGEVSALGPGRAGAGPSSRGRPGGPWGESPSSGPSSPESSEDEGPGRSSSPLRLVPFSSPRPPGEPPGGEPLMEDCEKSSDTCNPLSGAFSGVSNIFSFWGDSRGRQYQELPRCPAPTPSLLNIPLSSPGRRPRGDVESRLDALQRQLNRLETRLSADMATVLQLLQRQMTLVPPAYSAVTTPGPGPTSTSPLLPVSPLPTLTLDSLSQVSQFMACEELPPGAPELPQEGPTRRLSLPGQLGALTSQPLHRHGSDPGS
Procedure, shortened: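 Homogeneous FluxOR thallium flux assay using hERG-expressing U2OS cells (BacMam). Compound treatment about 10 minutes preceded stimulation; reduced fluorescence taken as channel block.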

[14] = qHTS assay for small molecule activators of the nuclear factor-kappa B (NF-kB) signaling pathway (AID 651749; active = well fitted activation curve with a large enough effect in the signal ratio; the % refers to the signal ratio; note: series mostly up to about 77 µM; % of control where 0% means no effect); settings: NF-kB-bla ME-180 cells, beta-lactamase FRET ratio, 16 h; hits give high values
Procedure, shortened: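 In this qHTS format, compounds acting as activators increase NF-kB-driven beta-lactamase in ME-180 cells, measured as disrupted FRET after 16 hr exposure at 37C and 5% CO2.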

[15] = qHTS assay for environmental chemicals that activate the Aryl hydrocarbon Receptor (AhR) signaling pathway (AID 651777); settings: 1A2-DRE human hepatoma cells, luciferase, 24 h; activation: hits give high values; note: % of control where 0% means no effect; nearly all actives have a fitted effect of over 15% in size
Procedure, shortened: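 Quantitative HTS in stably transfected human liver-derived cells whose luciferase gene sits downstream of the CYP1A2 promoter and dioxin response element. After 24 hr exposure at 37 C, One-Glo luminescence was measured.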

[16] = target: Nuclear receptor ROR-gamma (Homo sapiens) (UniProt P51449); assay: qHTS assay for small molecule antagonists of the retinoid-related orphan receptor gamma (ROR-gamma) signaling pathway (AID 651802);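 note: CHO cells with doxycycline-induced ROR-gamma expression; series mostly up to about 92 µM; % is set by controls: 0 for no effect and ±100 for the full control effect; nearly all actives have a fitted effect of over 60% in size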
Sequence of Nuclear receptor ROR-gamma (Homo sapiens) (P51449 whole entry, looked up): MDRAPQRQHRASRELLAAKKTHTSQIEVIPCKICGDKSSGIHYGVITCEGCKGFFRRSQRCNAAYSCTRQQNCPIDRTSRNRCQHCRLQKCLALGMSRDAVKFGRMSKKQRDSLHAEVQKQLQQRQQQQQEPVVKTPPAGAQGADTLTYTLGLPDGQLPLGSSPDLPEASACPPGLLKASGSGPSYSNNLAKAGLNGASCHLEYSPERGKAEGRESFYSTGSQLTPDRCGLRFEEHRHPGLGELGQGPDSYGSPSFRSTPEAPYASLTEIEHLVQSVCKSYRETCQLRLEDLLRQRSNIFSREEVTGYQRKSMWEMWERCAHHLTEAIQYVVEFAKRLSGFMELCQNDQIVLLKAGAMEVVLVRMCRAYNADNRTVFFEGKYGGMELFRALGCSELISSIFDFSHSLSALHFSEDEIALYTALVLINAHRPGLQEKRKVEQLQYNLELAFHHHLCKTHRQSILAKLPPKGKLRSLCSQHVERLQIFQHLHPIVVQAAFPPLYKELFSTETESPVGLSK
Procedure, shortened: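 Steps: cells dispensed; compound or DMSO transferred by pin tool; doxycycline added to induce the ROR response element-driven luciferase; plates held 16hr at 37C; ONE-Glo added and luminescence measured.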

[17] = qHTS assay for small molecule agonists of the antioxidant response element (ARE) signaling pathway measured by Nrf2-dependant transcriptional activity (AID 720636; active = well fitted curve in the direction sought with a large enough effect in the repeat runs; an effect the other way counts as inactive or inconclusive; note: % of control where 0% means no effect)
Procedure, shortened: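 Quantitative HTS format in HepG2 cells stably expressing an ARE-luciferase reporter; 16 hr compound treatment at 37 C, luciferase signal detected with ONE-Glo.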

[18] = qHTS assay for small molecule antagonists of the retinoid-related orphan receptor gamma (ROR-gamma) signaling pathway - cell viability counter screen (AID 720652; active = well fitted curve in the direction sought with a large enough effect in the repeat runs; an effect the other way counts as inactive or inconclusive;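 note: CHO reporter cells with doxycycline-induced ROR-gamma expression; series mostly up to about 92 µM; compound exposure lasted 16 hr before ATP read; % is set by controls: 0 for no effect and ±100 for the full control effect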)
Procedure, shortened: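 Steps: seed CHO cells bearing TET-inducible ROR and ROR response element-luciferase; rest 5 hr at 37 C; add compound, then doxycycline; incubate 16 hr; add CellTiter-Glo and read luminescence as ATP-based viability.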

[19] = qHTS assay for cell viability of HEK293 cells (AID 743288); settings: ATP luminescence (CellTiter-Glo), 18 h, hits give low values; note: % is set by controls: 0 for no effect and ±100 for the full control effect; nearly all actives have a fitted effect of over 50% in size
Procedure, shortened: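 HEK293, 18 h, 37 C, ATP luminescence. Cells at 2,000/well were allowed at least 5 h to settle before dosing; CellTiter-Glo developed 30 min at RT.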

[20] = qHTS assay for small molecule activators of the p53 signaling pathway (AID 651743; active = well fitted activation curve with a large enough effect in the signal ratio, not every such curve was filed as active; the % refers to the signal ratio; note: potency is the fitted concentration of half-maximal effect; for activation: series mostly up to about 92 µM; % of control where 0% means no effect); settings: HCT-116 p53RE-bla, beta-lactamase FRET ratio, 16 h; activation: hits give high values
Procedure, shortened: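 Following 16 hours of compound exposure at 37 C, HCT-116 cells bearing the p53RE-bla reporter were loaded with LiveBLAzer B/G FRET substrate for 2 hours at room temperature and fluorescence intensity was recorded.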

CC(C)(C)c1ccccc1O
inactive: outcome [1] | Potency [2] | Potency [3] | Potency [4] | Potency [5] | Potency [6] | Potency [7] | Potency [8] | Potency [9] | Potency [10] | Potency [11] | max response [12] 2.54% and -7.07% | Potency [13] | activation [14] -0.0104% and -1.11% | activation [15] 1.34% and -1.14% | Potency [16] | Potency [17] | Potency [18] | max response [19] -7.55% and -11.9%

CC(C)(Cl)[N+](=O)[O-]
inactive: outcome [1] | Potency [2] | Potency [3] | Potency [5] | Potency [6] | Potency [8] | Potency [9] | Potency [10] | max response [12] 5.8% | Potency [13] | activation [20] 3.96% | activation [14] -0.598% | activation [15] -0.364% | Potency [16] | Potency [17] | Potency [18] | max response [19] 8.03%

COc1ccccc1N
inactive: outcome [1] | Potency [2] | Potency [3] | Potency [4] | Potency [5] | Potency [6] | Potency [7] | Potency [8] | Potency [9] | Potency [11] | Potency [13] | activation [15] -0.373% | Potency [16] | Potency [17] | Potency [18] | max response [19] -0.892%

Oc1cccc(Cl)c1Cl
inactive: Potency [2] | Potency [3] | Potency [4] | Potency [5] | Potency [9] | Potency [10] | Potency [11] | max response [12] -5.77% | activation [20] 0.548% | activation [15] 0.0475% | Potency [16] | Potency [17] | max response [19] -3.83%

CCN(N=O)C(N)=O
inactive: outcome [1] | Potency [2] | Potency [3] | Potency [4] | Potency [6] | Potency [7] | Potency [8] | Potency [9] | Potency [10] | Potency [13] | activation [20] 0.306% | activation [14] -1.14% | Potency [17] | Potency [18]

COP(=S)(OC)SCn1nnc2ccccc2c1=O
active: Potency [2] 7.94 µM
inactive: outcome [1] | Potency [3] | Potency [4] | Potency [5] | Potency [6] | Potency [7] | Potency [8] | Potency [9] | Potency [10] | activation [20] 1.84% and 3.37% | activation [15] 2.58% and 5.04% | Potency [16] | Potency [17] | Potency [18] | max response [19] -22%

Cc1cc(C)cc(OP(=O)(Oc2cc(C)cc(C)c2)Oc2cc(C)cc(C)c2)c1
inactive: Potency [3] | Potency [4] | Potency [5] | Potency [6] | Potency [7] | Potency [8] | Potency [9] | activation [20] -0.0195% | Potency [17] | max response [19] -21.5%
active: Potency [2] 2.51 µM

CC(C)(COCC1CO1)COCC1CO1 (configuration not stated)
inactive: Potency [2] | Potency [3] | Potency [4] | Potency [5] | Potency [6] | Potency [7] | Potency [8] | Potency [10] | Potency [11] | max response [12] 6.95% | Potency [13] | activation [14] 0.814% | activation [15] -0.0471% | Potency [16] | Potency [18] | max response [19] -5.18%

CCOS(C)(=O)=O
inactive: outcome [1] | Potency [2] | Potency [4] | Potency [5] | Potency [6] | Potency [7] | Potency [8] | Potency [9] | Potency [10] | Potency [11] | max response [12] -0.383% | activation [20] -2.6% | activation [14] 0.8% | activation [15] 0.384% | Potency [16] | Potency [17] | Potency [18] | max response [19] -14.8%

O=S(=O)(O)F
inactive: outcome [1] | Potency [2] | Potency [5] | Potency [6] | Potency [7] | Potency [10] | Potency [11] | max response [12] 39.7% | activation [15] 0.54% | Potency [17] | Potency [18] | max response [19] -2.74%

Oc1cc(Cl)cc(Cl)c1
inactive: outcome [1] | Potency [2] | Potency [3] | Potency [5] | Potency [6] | Potency [7] | Potency [8] | Potency [9] | Potency [10] | Potency [11] | max response [12] -5.58% | Potency [13] | activation [20] 1.86% | activation [14] 0.715% | activation [15] 1.21% | Potency [16] | Potency [17] | Potency [18]

BrC(Br)Br
inactive: outcome [1] | Potency [2] | Potency [4] | Potency [5] | Potency [6] | Potency [7] | Potency [8] | Potency [9] | Potency [10] | Potency [11] | max response [12] 20% | Potency [13] | activation [14] 0.744% | activation [15] 2.01% | Potency [16] | Potency [18] | max response [19] -3.11%

C[N+](=O)[O-]
inactive: outcome [1] | Potency [2] | Potency [3] | Potency [4] | Potency [5] | Potency [6] | Potency [7] | Potency [8] | Potency [9] | Potency [10] | max response [12] 4.36% | Potency [13] | activation [20] -0.263% | activation [14] -0.658% | Potency [17] | Potency [18] | max response [19] 4.12%

C=C(Cl)CSC(=S)N(CC)CC
active: Potency [13] 39.8 µM
inactive: Potency [4] | Potency [11] | max response [12] 1.31% | activation [20] -1.91% | activation [14] -0.634% | activation [15] 0.101% | Potency [16] | Potency [18] | max response [19] 5.22%

COC(=O)Nc1nc2ccccc2[nH]1
active: Potency [20] 10 µM and 12.6 µM
inactive: Potency [3] | Potency [5] | Potency [6] | Potency [7] | Potency [8] | Potency [9] | Potency [10] | max response [12] -21.4% | Potency [13] | activation [15] 7.05% | Potency [18] | max response [19] -9.84% and -19.2%
